Sm TGR inh – qHTS Assay for the Inhibitors of Schistosoma Mansoni Peroxiredoxins. AID 485364, 2010. purified TGR, DTNB reduction, TNB absorbance 405 nm. 360,000 tested, 3% active. Potency, µM (highest dose often 114 µM), usual class: inhibitors; also: nearly all actives have a fitted effect of over 60% in size
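TGR 20 nM + NADPH 100 uM (dispensed conc.), cpd preinc 15 min RT; start with NADPH (500 uM addition) then DTNB (15 mM addition). Kinetic TNB absorbance, 405 nm filter. Four-parameter Hill fit across titration.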
VACV Venus inh – qHTS for Stage-Specific Inhibitors of Vaccinia Orthopoxvirus: Venus Reporter Primary qHTS; Vaccinia virus Venus reporter expression, fluorescence; Potency, µM (highest dose often 36.5 µM), hits mostly inhibitors; 330,000 tested, 0.46% active; AID 720580, 2013; calls by dose curve; tested in A549 cells; also: nearly all actives have a fitted effect of over 30% in size
HCMV inh – qHTS Assay for inhibitors of the human cytomegalovirus (HCMV); HFF cells, HCMV-luciferase reporter, 72 h; stronger effect = lower value; AID 1259415, 2018; 410,000 tested, 4.5% active; activity change, negative = inhibition, % at 57.5 µM; in the data active = activity change below about -60%; inconclusive = no clear call, values can overlap the other calls; inactive = above about -39%
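Two-dose cell screen: HFF monolayers treated with compounds and infected with luciferase-expressing HCMV at 1 PFU/cell, 72 h at 37C, then lysed for luciferase measurement.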
HCV inh – qHTS Assay for Inhibitors of Hepatitis C Virus (HCV) | Potency, µM (top dose mostly 41.8 µM), usual class: inhibitors | Huh7.5.1 HCVcc-Cre infection, luciferase reporter, 44 h | 340,000 tested, 3.4% active | AID 651820, 2012
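Infectious HCV cell culture screen: compound-treated cells (1,000/well, pre-plated 4 h) are infected with HCVcc-Cre at roughly 0.5 moi and grown 44 h. Infection is quantified by luciferase signal after 15 min substrate incubation at room temperature.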
VACV mCherry inh – qHTS for Stage-Specific Inhibitors of Vaccinia Orthopoxvirus: mCherry Reporter Primary qHTS; Potency, µM (series often up to 36.5 µM), usual class: inhibitors; 310,000 tested, 0.63% active; Vaccinia virus mCherry reporter infection, fluorescence; calls by dose curve; tested in A549 cells; also: nearly all actives have a fitted effect of over 35% in size
FMDV antiviral – High Throughput Screening for Foot and Mouth Disease Virus Antivirals; FMDV antiviral cell-based qHTS; Potency, µM (series often up to 57.9 µM), hits mostly inhibitors; 410,000 tested, 1.2% active; AID 1159524, 2015; calls by dose curve; tested in HEK293T cells; also: read-out not given here; nearly all actives have a fitted effect of over 45% in size
HCV confirm – qHTS Assay for Inhibitors of Hepatitis C Virus (HCV): Confirmation Assay for Cherry-picked Compounds | shares compounds with HCV inh | AID 720575, 2013 | HCVcc-Cre infectious virus cell assay, luciferase, inhibition | Potency, µM (top dose mostly 41.8 µM), actives largely listed as inhibitors | 640 tested, 78% active; also: nearly all actives have a fitted effect of over 80% in size
HCV cytotox – qHTS Assay for Inhibitors of Hepatitis C Virus (HCV): Cytotoxicity Counterscreen for Cherry-picked Compounds. HCV host cell line cytotoxicity counterscreen. shares compounds with HCV inh. 640 tested, 22% active. AID 720576, 2013. Potency, µM (series often up to 41.8 µM), most hits filed as inhibitors;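 also: 44 h compound exposure; nearly all actives have a fitted effect of over 55% in size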
Each line names hits and unclear results; the compound was inactive in the other large screens (follow-up assays come after a bar, where shown); ! = a repeat was not active. Hits are enriched below; roughly 9.3% of the tested compounds scored in any of these assays. Unless noted, calls follow the shape of the dose curve; as a rule, active = well fitted curve in the direction sought with a large enough effect; inconclusive = small, poorly fitted or top-dose-only effect, or another doubt; inactive = no such curve, though single readings can be large; an effect the other way counts as inactive or inconclusive.

CN(C)c1ccc(/C=C/c2cc(N(C)C)nc3ccccc23)cc1	none (no result: Sm TGR inh, HCMV inh, HCV inh, FMDV antiviral)
O=C(Nc1ccc([N+](=O)[O-])cc1)/C(=C/c1cccc([N+](=O)[O-])c1)NC(=O)C1CCCCC1	HCV inh inconclusive (no result: FMDV antiviral) | HCV confirm 22µM | HCV cytotox inactive
C[C@H]1C[C@@H]2[C@H]([C@@H](O)C[C@@]3(C)[C@H]2CC[C@]3(O)C(=O)CO)[C@@]2(C)C=CC(=O)C=C12	HCV inh 5.6µM! | HCV confirm inactive | HCV cytotox inactive
COc1ccc2c(C)cc(SCc3c(C)noc3C)nc2c1	HCV inh 6.3µM | HCV confirm 22µM | HCV cytotox inactive
COc1ccc(OCC(=O)Nc2ccc3c(c2)nc(CCN2CCCCC2)n3C)cc1	HCMV inh inconclusive (no result: VACV Venus inh, VACV mCherry inh)
O=C(Nc1cc(F)ccc1F)C1CCN(C(=O)c2cnn(-c3ccccc3)c2-n2cccc2)CC1	none (no result: HCV inh)
Cc1ccccc1C(C(=O)NC1CCCC1)N(C(=O)Cc1cccs1)c1ccc2c(c1)OCCO2 (stereo not drawn)	none (no result: FMDV antiviral)
COc1cc2c(cc1NC(=O)COC(=O)CNS(=O)(=O)c1ccc(C)cc1)oc1ccccc12	HCV inh inconclusive | HCV confirm 7.91µM | HCV cytotox inactive
COc1cc(C(=O)Nc2c(C(=O)O)[nH]c3ccccc23)cc(OC)c1OC	none (no result: VACV Venus inh, VACV mCherry inh)
CC1CCN(c2nc3ccccn3c(=O)c2C=O)CC1	none (no result: VACV Venus inh, VACV mCherry inh)
COc1cc2c(cc1NC(=O)COC(=O)[C@@H](NS(=O)(=O)c1cccc(Cl)c1)C(C)C)oc1ccccc12	VACV Venus inh inconclusive, HCV inh inconclusive | HCV confirm 12.5µM | HCV cytotox inactive
N#Cc1ccccc1NC(=O)Nc1ccc(Cl)cc1	none (no result: VACV mCherry inh)
O=C(C[n+]1ccccc1Br)c1ccc(I)cc1	none (no result: Sm TGR inh, HCMV inh, HCV inh, FMDV antiviral)
Cc1ccccc1C(=O)Nc1ccccc1-c1nnn(CC(=O)Nc2ccc3c(c2)OCCO3)n1	HCV inh 5µM, FMDV antiviral inconclusive (no result: VACV Venus inh, VACV mCherry inh) | HCV confirm inconclusive | HCV cytotox inactive
CCOC(=O)N1CCN(Cc2ccc(F)cc2F)CC1	none
CCOC(=O)C1(CCc2ccccc2)CCN(Cc2csc(C(C)=O)c2)CC1	VACV Venus inh inconclusive, HCMV inh inconclusive, HCV inh 6.3µM, FMDV antiviral 13µM | HCV confirm 14µM | HCV cytotox inconclusive
COC(=O)c1ccc(OCC2c3cc(OC)c(OC)cc3CCN2C(=O)Cc2ccc(OC)cc2)cc1 (stereo not drawn)	FMDV antiviral inconclusive (no result: HCV inh)
Cc1ccc(OCCCCNC2CCCC(C)C2C)c(C)c1 (stereo not drawn)	VACV Venus inh 10µM, HCV inh 7.9µM, VACV mCherry inh inconclusive | HCV confirm 25µM | HCV cytotox inconclusive
CN(CC(=O)Nc1ccc(F)cc1)C(=O)COC(=O)c1ccccc1	none
OC1CCN(c2c3c(nc4cc(-c5ccc(F)cc5)nn24)CCC3)CC1	HCV inh inconclusive | HCV confirm 4.99µM | HCV cytotox inactive
Cc1cc(C(=O)NC2CCC(C)CC2)c(C)o1 (stereo not drawn)	none (no result: VACV Venus inh, VACV mCherry inh)
CN(C)CCCNC(=O)c1ccc(Cl)c(S(=O)(=O)N2CCCCCC2)c1	HCV inh inconclusive
CC1CN(C)C(C)c2c1oc1ccc([N+](=O)[O-])cc21 (stereo not drawn)	HCV inh inconclusive | HCV confirm 25µM | HCV cytotox inactive
COc1ccc(CNC(=O)C2CCN(S(=O)(=O)c3c(C)n[nH]c3C)CC2)cc1	none (no result: VACV mCherry inh)
Cc1cc(C)c2nc(NNC(=O)c3ccc(S(=O)(=O)N4CCc5ccccc5C4)cc3)sc2c1	VACV Venus inh inconclusive, HCMV inh -97, HCV inh 4.5µM, VACV mCherry inh 16µM | HCV confirm 3.5µM | HCV cytotox inconclusive
Cc1ccccc1NC(=O)CSc1nc2ccccc2c(=O)n1C	HCV inh 3.16µM, FMDV antiviral inconclusive | HCV confirm 8.87µM | HCV cytotox 14.1µM
COc1ccc(NS(=O)(=O)c2cc(NC(=O)c3nn(C)c(=O)c4ccccc34)ccc2OC)cc1	HCV inh inconclusive
COc1cc(C2CC(=O)C3=C(C2)Nc2ncnn2C3c2cccs2)cc(OC)c1OC (stereo not drawn)	none
CCCN(CCC)C(=O)CSc1nc2ccccc2c(=O)n1CC1COc2ccccc2O1 (stereo not drawn)	HCV inh inconclusive (no result: VACV Venus inh, VACV mCherry inh)
Cc1cc(C(=O)COc2ccccc2Cl)c(C)n1-c1ccc2c(c1)OCO2	none
O=[N+]([O-])c1ccc(S(=O)(=O)CC(CN2CCCCC2)N2CCCCC2)cc1 (stereo not drawn)	Sm TGR inh 7.94µM, HCV inh 4.47µM, FMDV antiviral 17.8µM (no result: VACV Venus inh, VACV mCherry inh) | HCV confirm 11.2µM | HCV cytotox 19.9µM
CCN(CC(=O)Nc1ccc([N+](=O)[O-])cc1OC)c1ccccc1	HCV inh 3.2µM (no result: FMDV antiviral) | HCV confirm 14µM | HCV cytotox inactive
Cn1c(SCC(=O)Nc2ccccc2F)nc2c(c1=O)SCC2	HCV inh 6.31µM | HCV confirm 22.3µM | HCV cytotox inactive
COc1ccc(/C=N\NC(=O)c2ccccc2[N+](=O)[O-])cc1COc1c(F)c(F)c(F)c(F)c1F	HCV inh 2.51µM | HCV confirm 12.5µM | HCV cytotox inactive
COc1cc(Cl)c(NS(=O)(=O)c2c(C(=O)N3CCCC3)c(C)n(C)c2C)c(OC)c1	HCMV inh inconclusive
COc1ccc(/C=N/NC(=O)c2[nH]c3ccc(Br)cc3c2-c2ccccc2)cc1	VACV Venus inh inconclusive, VACV mCherry inh inconclusive (no result: HCMV inh)
COc1ccc(C2=CC(=O)C[C@H](c3ccc(F)cc3)C2)c(F)c1F	HCMV inh inconclusive, HCV inh inconclusive
O=C(COc1ccc(/C=N/NC(=O)c2cc3ccccc3o2)cc1Cl)Nc1ccccc1	VACV Venus inh inconclusive, HCV inh 5.6µM, VACV mCherry inh inconclusive (no result: HCMV inh) | HCV confirm 7µM | HCV cytotox 7µM
COc1ccc(S(=O)(=O)n2ccc(-c3ccc(OCCN(C)c4ccccn4)cc3)n2)cc1	HCMV inh inconclusive, HCV inh 6.3µM (no result: VACV Venus inh, VACV mCherry inh) | HCV confirm 7µM | HCV cytotox inconclusive
Cc1cccc(NC(=O)CSc2nc(=O)n(CCN3CCOCC3)c3c2CCC3)c1C	none (no result: HCV inh)
Cc1nc(N)nc(N)c1CCCc1ccc(Cl)c(Cl)c1	HCMV inh -87, HCV inh 4µM (no result: Sm TGR inh) | HCV confirm 7µM | HCV cytotox inconclusive
CC(=O)Nc1ccc(NC(=O)c2ccc3sc([C@H]4C[C@H](O)[C@@H](CO)O4)nc3c2)cc1	none (no result: Sm TGR inh, HCV inh)

Screening data as filed in PubChem BioAssay.
